For orientation: inhibition means the change of the read-out against control, counted positive when it falls.

Among the data in PubChem BioAssay are inhibition, activation and activation (% of control) values, retold here.

A number with no mark means an inactive call. The list shows a part of the results. Calls of active or inactive are those of the source.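 Rule for the calls, unless noted: active = inhibition above the mean plus 3 SD of solvent-only control wells, limit set per screening run (cut at about 16% in these data); inactive = the rest.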

Experiment [1] is described as follows: blockers of IL-6 STAT3 signaling – U3A cells, luciferase, luminescence, confirmation (AID 1265;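 active = inhibition above the hit cutoff computed for the primary STAT3 screen, cut at about 44% in these data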;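 note: 0% = IL-6 plus DMSO and 100% = IL-6 plus nifuroxazide control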). Conditions: IL-6 STAT3 luciferase reporter, at 5.7 µM, stronger effect = higher value, cell line lacks STAT1. (In general: In a reporter assay the amount or activity of a reporter protein is the signal.)
Experiment [2] can be described thus: inhibition of TNF-alpha-driven NF-kB transcription – cell-based, HEK293T, luciferase, TNF-alpha stimulus, counter-screen for STAT3 inhibitor project, confirmation (AID 1308;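 active = inhibition above the mean of solvent-only control wells plus 3 SD, cutoff set per campaign, cut at about 13% in these data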;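 note: 0% = TNF-alpha with DMSO and 100% = TNF-alpha with MG high control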). Conditions: HEK293T NF-kB luciferase reporter, TNF-alpha induced; at 5.7 µM; stronger effect = higher value. On the technique in general: Counterscreens check selectivity or assay interference.
Experiment [3] in a line: inhibition of STAT1-driven transcription – cell-based, NIH 3T3, luciferase luminescence, IFN-gamma, counter-screen for STAT3 inhibitor project, confirmation (AID 1317).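 Note: 0% = DMSO with IFN-gamma and 100% = nifuroxazide control.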 Conditions: NIH 3T3 STAT1-luciferase reporter, IFN-gamma induced, at 5.7 µM, stronger effect = higher value.
Experiment [4] concerns the target Neuropeptide Y receptor type 2 (Homo sapiens) (UniProt P49146). As to the kind of experiment: human Y2 receptor positive modulation or activation – cell-based, confirmation (AID 1539; in the data active = activation above about 33%). Conditions: cell-based NPY-Y2 potentiator/agonist assay; at 3.6 µM; stronger effect = higher value.
The target of experiment [5] is Neuropeptide Y receptor type 1 (Homo sapiens) (UniProt P25929). Description: human Y1 receptor positive modulation or activation – cell-based, fluorescence, counter-screen for NPY-Y2 potentiator project (AID 1651; in the data active = activation above about 45%;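 note: cells stimulated with submaximal NPY then isoproterenol with phosphodiesterase inhibitor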). Conditions: Y1 HEK293-CNG cells, membrane potential fluorescence; at 3.6 µM; stronger effect = higher value.
Neuropeptide Y receptor type 1 (Homo sapiens), sequence (P25929 whole entry, looked up): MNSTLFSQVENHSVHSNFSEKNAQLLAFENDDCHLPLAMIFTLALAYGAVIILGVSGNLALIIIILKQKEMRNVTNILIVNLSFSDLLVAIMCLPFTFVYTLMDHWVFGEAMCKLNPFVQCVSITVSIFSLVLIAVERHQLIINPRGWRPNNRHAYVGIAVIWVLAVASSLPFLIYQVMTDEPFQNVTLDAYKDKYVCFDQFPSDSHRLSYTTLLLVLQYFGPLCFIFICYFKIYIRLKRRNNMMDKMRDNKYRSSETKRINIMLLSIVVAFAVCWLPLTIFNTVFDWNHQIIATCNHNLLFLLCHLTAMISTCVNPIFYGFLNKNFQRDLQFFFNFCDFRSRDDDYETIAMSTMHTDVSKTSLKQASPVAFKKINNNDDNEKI
For experiment [6] the target is unchanged. Description: human Y1 receptor agonism, CNGC membrane potential – cell-based, fluorescence, selectivity assay for NPY-Y2 potentiator project (AID 1702;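 active = activation above the mean of DMSO-only control wells plus 3 SD, cut at about 18% in these data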;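 note: cells stimulated with 1 µM isoproterenol plus the PDE inhibitor Ro 20-1724; 0% = isoproterenol with DMSO and no NPY and 100% = 40 nM NPY; Y1 agonists lower the membrane potential dye signal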). Conditions: HEK293 Y1-CNGC, at 3.6 µM, stronger effect = higher value.
A short description of experiment [7]: blockers of isoproterenol-driven CNG channel signal – cell-based, HEK293-CNG parental, membrane potential fluorescence, counter-screen for NPY-Y2 potentiator project (AID 1703;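 active = inhibition above the control-well mean plus 3 SD of those wells, cut at about 22% in these data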;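 note: 0% = DMSO with isoproterenol and 100% = DMSO without isoproterenol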). Conditions: isoproterenol cAMP, at 3.6 µM, stronger effect = higher value.
The target in experiment [8] is Neuropeptide Y receptor type 2 (Homo sapiens) (UniProt P49146). As to the kind of experiment: agonism at human Y2 receptor without NPY – cell-based, fluorescence, counter-screen for NPY-Y2 potentiator project (AID 1710;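 active = activation above the mean of solvent-only control wells plus 3 SD, cut at about 10% in these data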;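 note: cells stimulated by isoproterenol with no NPY added so direct agonism is tested; 0% = DMSO with isoproterenol alone and 100% = NPY at EC100 plus isoproterenol; agonism lowers probe fluorescence through less cAMP and CNG channel opening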). Conditions: HEK293 Y2/CNGC cells, membrane potential fluorescence, agonist mode; at 3.6 µM; stronger effect = higher value.
Neuropeptide Y receptor type 2 (Homo sapiens), sequence (P49146 whole entry, looked up): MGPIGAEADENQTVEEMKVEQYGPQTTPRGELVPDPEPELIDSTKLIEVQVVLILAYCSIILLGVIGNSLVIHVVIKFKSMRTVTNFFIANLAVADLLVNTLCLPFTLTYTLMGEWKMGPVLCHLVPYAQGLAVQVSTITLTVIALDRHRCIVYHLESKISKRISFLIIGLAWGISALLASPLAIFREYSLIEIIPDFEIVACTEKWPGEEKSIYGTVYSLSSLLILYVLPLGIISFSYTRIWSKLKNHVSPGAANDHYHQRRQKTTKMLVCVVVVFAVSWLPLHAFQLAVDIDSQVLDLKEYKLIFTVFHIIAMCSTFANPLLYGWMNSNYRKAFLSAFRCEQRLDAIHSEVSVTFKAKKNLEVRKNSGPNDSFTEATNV
A short description of experiment [9]: suppression of KLF5 promoter-driven luciferase – DLD-1 cells, luminescence, confirmation (AID 1834;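 active = inhibition above a set limit taken from the earlier primary screen, cut at about 63% in these data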;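 note: 0% = DMSO wells and 100% = LY294002 at 200 µM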). Conditions: DLD-1 KLF5 promoter firefly luciferase reporter, at 4 µM, stronger effect = higher value.
A short description of experiment [10]: IEC-6 intestinal cell killing – luminescence, triplicate, cytotoxicity control for KLF5 inhibitor project (AID 1905; in the data active = inhibition above about 23%;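 note: cells exposed to compounds for 48 hours before viability read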). Conditions: IEC-6 rat intestinal cells, viability luminescence; at 4 µM; stronger effect = higher value.
The subject of experiment [11] is Fam108b (Abhd17b) serine hydrolase [Mus musculus]. Description: inhibition of Fam108b (Abhd17b) hydrolase – biochemical, fluorescence polarization, triplicate, counter-screen for RBBP9 inhibitor project, confirmation (AID 1978;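 active = inhibition above a limit from the primary screen, the mean over all compounds plus 3 SD, cut at about 19% in these data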;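 note: 0% = median of active Fam108b wells and 100% = catalytically dead S170A mutant; inhibitors free the probe so polarization falls as inhibition rises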). Conditions: recombinant Fam108b, FP-Rh probe fluorescence polarization; at 9.51 µM; stronger effect = higher value. (In fluorescence polarisation assays a small probe gives low polarisation when free and higher when bound to something large.)

For experiment [12], the target named is Protein phosphatase methylesterase 1 (Homo sapiens) (UniProt Q9Y570). As to the kind of experiment: human PME-1 methylesterase inhibition confirmation – biochemical, fluorescence polarization, FP-Rh probe, triplicate (AID 2171;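 active = inhibition above the hit cutoff set in the earlier primary screen, cut at about 27% in these data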;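 note: 0% = enzyme with DMSO and 100% = wells lacking PME-1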). Conditions: recombinant PME-1, FP-Rh probe fluorescence polarization; at 5.9 µM; stronger effect = higher value.
Protein phosphatase methylesterase 1 (Homo sapiens), sequence (Q9Y570 whole entry, looked up): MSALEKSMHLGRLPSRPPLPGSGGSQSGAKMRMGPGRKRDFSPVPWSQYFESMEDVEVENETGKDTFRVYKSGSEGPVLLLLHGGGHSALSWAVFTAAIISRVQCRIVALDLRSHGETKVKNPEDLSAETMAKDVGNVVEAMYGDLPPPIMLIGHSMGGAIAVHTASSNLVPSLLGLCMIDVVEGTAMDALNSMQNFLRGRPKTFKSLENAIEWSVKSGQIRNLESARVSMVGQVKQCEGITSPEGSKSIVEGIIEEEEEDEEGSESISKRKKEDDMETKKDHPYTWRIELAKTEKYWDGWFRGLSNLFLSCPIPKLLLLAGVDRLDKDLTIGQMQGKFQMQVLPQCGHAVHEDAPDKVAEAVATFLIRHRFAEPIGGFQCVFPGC
Experiment [13] has as its target Photoreceptor-specific nuclear receptor (Homo sapiens) (UniProt Q9Y5X4). Description: retest of NR2E3-NCOR disrupting agonists – cell-based, luminescence, CHO-S two-hybrid, confirmation (AID 624378;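 active = average inhibition above a cutoff equal to the mean inhibition of all tested compounds plus one SD, cut at about 70% in these data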;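 note: 0% = DMSO in NR2E3 cells and 100% = DMSO in cells lacking NR2E3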). Conditions: CHO-S mammalian two-hybrid NR2E3-NCOR, luciferase luminescence; at 3.98 µM; stronger effect = higher value.
Experiment [14] in a line: reduced OD of V66 E. coli with T4 gene 2 phage – absorbance, RecBCD inhibitor project, confirmation (AID 651982;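 active = mean inhibition over triplicates exceeding the hit threshold derived in the original primary screen, cut at about 11% in these data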). Conditions: E. coli V66 + T4 2- phage, growth OD; at 11.9 µM; stronger effect = higher value.
Experiment [15] is described as follows: bacterial growth inhibition – absorbance, high throughput, counter-screen for RecBCD inhibitor project (AID 651983; in the data active = inhibition above about 20%;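 note: E. coli strain V66 grown with compound alone and no phage infection; 0% = bacteria with DMSO vehicle only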). Conditions: E. coli viability, absorbance (OD) growth; at 11.9 µM; stronger effect = higher value.
Experiment [16] in a line: reduced optical density, T4-challenged addAB+ bacteria – absorbance, E. coli V3065, T4 phage, counter-screen for RecBCD inhibitor project, confirmation (AID 651984;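 active = mean inhibition above the solvent-only control wells' mean plus 3 SD, cut at about 22% in these data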;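 note: higher means less bacterial growth from phage killing when AddAB is blocked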). Conditions: E. coli expressing H. pylori AddAB + T4 phage, OD growth; at 11.9 µM; stronger effect = higher value; gene 2 mutant T4, recBCD-deleted host.
Experiment [17] in a line: potentiators of IFN-gamma STAT1 reporter activity – cell-based, HTS, luciferase reporter, confirmation (AID 1262;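 active = activation above a set limit carried over from the earlier primary STAT1 screen, cut at about 140% in these data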;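 note: simple ratio to median IFN-gamma plus DMSO wells so 0% means no light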). Conditions: NIH 3T3 STAT1-luciferase reporter, IFN-gamma potentiation, luminescence; at 5.7 µM; stronger effect = higher value; 100% = IFN-gamma EC80 alone, no compound.
A short description of experiment [18]: enhancement of NF-kB transcriptional signalling – cell-based, HEK293T, luciferase luminescence, TNF-alpha, counter-screen for STAT1 activator project (AID 1306;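 active = activation above the mean of solvent-only control wells plus 3 SD, set per campaign, cut at about 130% in these data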;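 note: TNF-alpha given at a submaximal dose yielding about 80% of full reporter signal; values are well signal over median control so 100% means no change and 0% no light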). Conditions: HEK293T NF-kB luciferase reporter, TNF-alpha stimulated, at 5.7 µM, stronger effect = higher value, 100% = TNF-alpha with vehicle only.
Experiment [19] concerns the target Signal transducer and activator of transcription 3 (Homo sapiens) (UniProt P40763). Description: enhancers of IL-6 STAT3 transcription – U3A cells, luciferase, luminescence, counter-screen for STAT1 activator project, confirmation (AID 1316;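 active = activation above the solvent-only control well mean plus 3 SD, set per plate batch, cut at about 110% in these data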;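 note: 0% = no luminescence and 100% = median IL-6 plus DMSO wells; higher means more STAT3 reporter activation so hits are non-selective activators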). Conditions: U3A cells STAT3-luciferase reporter, IL-6, luminescence; at 5.7 µM; stronger effect = higher value; 100 = IL-6 alone, no compound effect; cells lack STAT1.

Experiment [20] has as its system DAF-12 nuclear receptor (Heterodera glycines), GAL4-LBD fusion. Description: hgDAF-12 GAL4 fusion reporter activation, retest – cell-based, luminescence, HEK293, GAL4-LBD fusion, confirmation (AID 743050;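 active = mean activation over triplicate wells above the hit cutoff derived from the earlier primary screen, cut at about 11% in these data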;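 note: 0% = DMSO low control and 100% = 2 mM sodium butyrate high control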). Conditions: HEK293 GAL4-hgDAF12 luciferase reporter, agonist mode; at 6.8 µM; stronger effect = higher value; percent of butyrate response.
For experiment [21], the target named is Oxysterols receptor LXR-beta (Homo sapiens) (UniProt P55055). Description: nonspecific reporter activation via LXR – cell-based, luminescence, HEK293, H. glycines campaign, counter-screen for hgDAF-12 agonist project, confirmation (AID 743051;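 active = mean activation of the triplicate above a set limit carried over from the primary screen, none filed active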). Conditions: HEK293 Gal4-LXR luciferase reporter, 24 h; at 6.8 µM; stronger effect = higher value.
Oxysterols receptor LXR-beta (Homo sapiens), sequence (P55055 whole entry, looked up, the tested form may be a part): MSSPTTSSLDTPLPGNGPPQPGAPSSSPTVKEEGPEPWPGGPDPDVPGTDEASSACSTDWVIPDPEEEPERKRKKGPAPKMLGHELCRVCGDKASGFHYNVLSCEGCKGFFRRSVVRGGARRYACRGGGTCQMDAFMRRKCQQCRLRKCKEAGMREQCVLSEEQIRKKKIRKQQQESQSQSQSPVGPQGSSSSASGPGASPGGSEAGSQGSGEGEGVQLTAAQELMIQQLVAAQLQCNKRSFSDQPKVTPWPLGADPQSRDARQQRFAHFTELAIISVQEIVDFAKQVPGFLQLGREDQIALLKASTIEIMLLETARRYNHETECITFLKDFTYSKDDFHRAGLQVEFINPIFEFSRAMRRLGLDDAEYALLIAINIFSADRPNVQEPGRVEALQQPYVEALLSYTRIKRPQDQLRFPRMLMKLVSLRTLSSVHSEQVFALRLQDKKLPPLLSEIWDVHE
Experiment [22] deals with transactivating tegument protein VP16 (Human herpesvirus 1). Description: compounds suppressing VP16-driven luciferase signal – cell-based, luminescence, single concentration, counter-screen for SRC2 inhibitor project (AID 652007; in the data active = inhibition above about 36%). Conditions: cell-based VP16 transactivation luciferase reporter, at 8.9 µM, stronger effect = higher value.
In experiment [23] the target is Nuclear receptor coactivator 2 (Homo sapiens) (UniProt Q15596). As to the kind of experiment: inhibition of GAL4-SRC2 driven luciferase expression – cell-based, luminescence, HEK293, triplicate, confirmation (AID 652008;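 active = mean inhibition above 46.5%, the solvent-only control mean plus 3 SD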;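 note: 0% = DMSO-treated cells and 100% = Gossypol at 36 µM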). Conditions: HEK293 GAL4-SRC2 luciferase reporter, at 8.9 µM, stronger effect = higher value.
Nuclear receptor coactivator 2 (Homo sapiens), sequence (Q15596 whole entry, looked up, the tested form may be a part): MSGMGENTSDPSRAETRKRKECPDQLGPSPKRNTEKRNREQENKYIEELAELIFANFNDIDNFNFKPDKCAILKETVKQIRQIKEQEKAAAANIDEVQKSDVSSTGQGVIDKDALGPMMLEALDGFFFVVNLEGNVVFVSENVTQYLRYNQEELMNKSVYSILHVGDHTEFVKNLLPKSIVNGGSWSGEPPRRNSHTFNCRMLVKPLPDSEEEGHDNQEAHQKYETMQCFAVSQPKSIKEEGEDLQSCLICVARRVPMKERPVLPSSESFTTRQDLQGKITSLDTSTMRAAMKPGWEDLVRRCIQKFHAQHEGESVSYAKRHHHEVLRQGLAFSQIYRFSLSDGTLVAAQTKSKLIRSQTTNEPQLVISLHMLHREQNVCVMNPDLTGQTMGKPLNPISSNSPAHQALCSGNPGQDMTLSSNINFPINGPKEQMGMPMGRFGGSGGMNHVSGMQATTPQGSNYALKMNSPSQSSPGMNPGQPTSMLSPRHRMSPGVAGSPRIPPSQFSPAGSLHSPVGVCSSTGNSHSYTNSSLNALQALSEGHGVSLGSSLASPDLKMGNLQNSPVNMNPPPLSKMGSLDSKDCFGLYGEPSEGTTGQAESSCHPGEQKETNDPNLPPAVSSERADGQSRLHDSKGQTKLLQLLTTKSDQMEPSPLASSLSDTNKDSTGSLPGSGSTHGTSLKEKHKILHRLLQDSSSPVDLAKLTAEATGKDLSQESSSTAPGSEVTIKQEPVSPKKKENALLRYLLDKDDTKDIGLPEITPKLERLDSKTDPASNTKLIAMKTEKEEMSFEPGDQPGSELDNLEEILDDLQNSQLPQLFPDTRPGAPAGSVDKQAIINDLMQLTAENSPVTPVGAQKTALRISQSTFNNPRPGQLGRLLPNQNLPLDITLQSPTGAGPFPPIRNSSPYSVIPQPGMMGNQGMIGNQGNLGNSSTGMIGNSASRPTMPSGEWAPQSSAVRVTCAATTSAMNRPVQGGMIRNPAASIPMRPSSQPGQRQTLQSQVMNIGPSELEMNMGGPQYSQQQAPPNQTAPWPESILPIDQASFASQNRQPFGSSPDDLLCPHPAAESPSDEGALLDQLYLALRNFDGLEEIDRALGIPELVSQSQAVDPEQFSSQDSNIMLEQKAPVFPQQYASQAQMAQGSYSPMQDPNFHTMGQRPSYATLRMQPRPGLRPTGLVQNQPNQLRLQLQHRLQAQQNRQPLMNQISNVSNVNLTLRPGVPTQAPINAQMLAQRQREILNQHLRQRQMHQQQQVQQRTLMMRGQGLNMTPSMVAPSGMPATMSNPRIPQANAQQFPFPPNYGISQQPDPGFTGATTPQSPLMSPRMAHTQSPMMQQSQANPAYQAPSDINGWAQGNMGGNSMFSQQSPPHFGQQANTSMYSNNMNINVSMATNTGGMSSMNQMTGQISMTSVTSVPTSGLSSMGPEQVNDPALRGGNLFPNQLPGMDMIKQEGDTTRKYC
Experiment [24] deals with Insulin-degrading enzyme (Homo sapiens) (UniProt P14735). Description: cellular IDE Abeta-cleavage inhibition – fluorescence polarization, HEK cells, FAbetaB substrate, confirmation (AID 435028;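 active = mean inhibition across triplicate wells above the cutoff set by the earlier primary insulin-degrading enzyme screen, cut at about 16% in these data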;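 note: 0% = DMSO wells and 100% = 60 µM reference IDE inhibitor Ii1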). Conditions: at 5.59 µM, stronger effect = higher value.
Insulin-degrading enzyme (Homo sapiens), sequence (P14735 whole entry, looked up): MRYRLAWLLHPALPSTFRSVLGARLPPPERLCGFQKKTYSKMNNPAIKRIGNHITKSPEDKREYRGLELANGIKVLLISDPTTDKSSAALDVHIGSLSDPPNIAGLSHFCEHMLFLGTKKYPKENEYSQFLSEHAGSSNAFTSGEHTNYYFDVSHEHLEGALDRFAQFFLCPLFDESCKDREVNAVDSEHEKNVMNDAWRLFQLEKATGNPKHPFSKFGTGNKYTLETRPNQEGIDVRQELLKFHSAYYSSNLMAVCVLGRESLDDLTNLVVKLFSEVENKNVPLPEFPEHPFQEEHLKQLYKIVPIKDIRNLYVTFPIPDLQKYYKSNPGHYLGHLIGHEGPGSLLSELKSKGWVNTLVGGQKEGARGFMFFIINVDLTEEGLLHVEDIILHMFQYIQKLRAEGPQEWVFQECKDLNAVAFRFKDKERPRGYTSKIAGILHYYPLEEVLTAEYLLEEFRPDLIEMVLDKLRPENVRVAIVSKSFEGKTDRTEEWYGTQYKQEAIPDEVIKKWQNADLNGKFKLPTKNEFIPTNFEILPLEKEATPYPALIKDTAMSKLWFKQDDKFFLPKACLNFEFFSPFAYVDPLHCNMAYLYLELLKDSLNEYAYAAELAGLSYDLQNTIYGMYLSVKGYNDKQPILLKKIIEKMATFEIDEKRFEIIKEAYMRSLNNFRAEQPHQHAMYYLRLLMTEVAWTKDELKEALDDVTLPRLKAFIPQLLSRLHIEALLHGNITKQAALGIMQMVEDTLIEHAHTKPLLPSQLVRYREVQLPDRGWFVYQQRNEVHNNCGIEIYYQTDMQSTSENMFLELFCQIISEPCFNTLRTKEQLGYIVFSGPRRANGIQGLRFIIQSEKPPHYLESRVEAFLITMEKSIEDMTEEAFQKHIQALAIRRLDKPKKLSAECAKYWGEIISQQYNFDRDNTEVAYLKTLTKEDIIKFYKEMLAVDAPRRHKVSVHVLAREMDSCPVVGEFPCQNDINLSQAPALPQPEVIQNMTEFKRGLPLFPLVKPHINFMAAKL
A short description of experiment [25]: HEK cell viability loss – luminescence, cytotoxicity control for IDE inhibitor project (AID 449730; in the data active = inhibition above about 22%;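 note: 0% = vehicle wells and 100% = reference cytotoxic drug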). Conditions: HEK293 cytotoxicity, ATP luminescence; at 5.59 µM; stronger effect = higher value.
The nature of experiment [26]: nonselective effects on VP16 transactivation – cell-based, luminescence, CHO-S, high throughput, counter-screen for NR2E3 agonist project, confirmation (AID 624379;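 active = mean inhibition above a cutoff equal to the average over all tested compounds plus one standard deviation, cut at about 70% in these data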;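 note: 0% = DMSO with VP16-transfected cells and 100% = DMSO with cells lacking VP16; higher means less reporter light so more repression of VP16 activity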). Conditions: CHO-S GAL4-VP16 luciferase reporter, at 3.98 µM, stronger effect = higher value.
Experiment [27] in a line: VP16-driven transactivation reporter suppression – cell-based, luminescence, HEK293, counter-screen for COUP-TFII antagonist project (AID 687007; in the data active = inhibition above about 13%). Conditions: HEK293 Gal4-VP16 luciferase reporter, at 8.5 µM, stronger effect = higher value.
Experiment [28] deals with COUP transcription factor 2 (Homo sapiens) (UniProt P24468). As to the kind of experiment: retest of COUP-TFII reporter suppressors – cell-based, luciferase reporter, HEK293, triplicate, confirmation (AID 687008;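 active = mean inhibition over three repeats above a set limit taken from the earlier primary screen, cut at about 38% in these data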;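 note: 100% = cells given the luciferase reporter alone without the COUP-TF2 vector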). Conditions: HEK293 NGFI-A luciferase reporter, luminescence; at 8.5 µM; stronger effect = higher value.
COUP transcription factor 2 (Homo sapiens), sequence (P24468 whole entry, looked up): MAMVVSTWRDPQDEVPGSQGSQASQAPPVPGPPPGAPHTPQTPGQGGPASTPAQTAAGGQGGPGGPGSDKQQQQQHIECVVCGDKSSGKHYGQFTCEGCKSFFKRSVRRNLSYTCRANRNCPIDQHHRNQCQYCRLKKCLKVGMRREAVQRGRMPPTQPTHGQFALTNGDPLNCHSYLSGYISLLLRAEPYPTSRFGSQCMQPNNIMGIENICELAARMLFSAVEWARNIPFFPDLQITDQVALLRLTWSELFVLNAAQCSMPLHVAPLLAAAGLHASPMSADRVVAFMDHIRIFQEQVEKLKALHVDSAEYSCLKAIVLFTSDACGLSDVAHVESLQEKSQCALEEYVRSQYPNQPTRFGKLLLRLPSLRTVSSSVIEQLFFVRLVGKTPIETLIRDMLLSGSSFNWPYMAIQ

Photoreceptor-specific nuclear receptor (Homo sapiens), sequence (Q9Y5X4 whole entry, looked up): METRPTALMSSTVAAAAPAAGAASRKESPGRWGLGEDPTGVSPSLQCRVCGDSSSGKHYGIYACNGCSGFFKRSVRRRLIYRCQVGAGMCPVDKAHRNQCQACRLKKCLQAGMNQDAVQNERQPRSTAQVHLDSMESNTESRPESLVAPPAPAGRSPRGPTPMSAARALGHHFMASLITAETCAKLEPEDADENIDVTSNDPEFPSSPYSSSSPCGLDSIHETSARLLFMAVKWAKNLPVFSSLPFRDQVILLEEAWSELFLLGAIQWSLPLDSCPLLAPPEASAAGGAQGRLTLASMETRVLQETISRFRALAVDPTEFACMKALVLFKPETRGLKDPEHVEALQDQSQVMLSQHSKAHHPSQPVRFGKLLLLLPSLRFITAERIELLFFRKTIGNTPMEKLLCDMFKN

Consider `Oc1c(Cl)cc(Cl)c(Cl)c1Cc1c(O)c(Cl)cc(Cl)c1Cl`, for which the inhibition in [1] is 46.3% (active); in experiment [2] it was 20.9% (active); in experiment [3], 41% (active); in experiment [7] it was 15.6%; in experiment [9], 88% (active); in experiment [10], 31.1% (active). Moreover, the inhibition was 47.1% (active) in [11]; 10.2% in experiment [12]; 98.9% (active) in experiment [13]; 11.6% (active) in [14]; 11.5% in experiment [15]; 2.09% in experiment [16]. The activation in experiment [4] is 24.1%; in [5] it was 3.71%; in [6], 14.9%; in experiment [8] it was 24.1% (active).

As for `CC(=O)c1sc(N/N=C/c2ccc(C(C)C)cc2)nc1C`, the results for the activation (% of control) in experiment [17], in [18] and in experiment [19] were 187% (active), 133% (active) and 110%, respectively. Also, the activation in [20] was 11.8% (active); in experiment [21], 0.5%.

For the molecule `CCCCCc1ccc(-c2ccc(C(=O)O)cc2)nc1`, the inhibition in experiment [1] is 22.4%; in [2] it was -6.17%; in experiment [3] it was -71.4%.

With `O=C(Nc1cccnc1)c1noc2c1CCCCC2`, the inhibition in experiment [1] is 16.7%; in experiment [2], -24.9%; in experiment [3], -46.6%.

Consider `CN(C)S(=O)(=O)c1ccc(NC(=O)COC(=O)c2n[nH]c3ccccc23)cc1`, for which the inhibition was 38.2% in experiment [1]; 1.2% in experiment [2]; 8.4% in experiment [3]; -6.29% in experiment [7]; -4.93% in [22]; 16% in experiment [23]. Moreover, the activation in experiment [4] was -2.42%; in experiment [5], -36%; in experiment [6], -29.4%; in [8], 4.88%.

As to `CCCCOc1ccc(-c2nnc(-c3ccco3)o2)cc1`, the inhibition is 21.3% in experiment [1], -24.1% in experiment [2] and -66.4% in [3].

In the case of `O=C(Nc1ccc(-c2nnc(-c3ccccc3)o2)cc1)C1CCCO1` (configuration not stated), the values for the activation (% of control) in experiment [17], in experiment [18] and in [19] were 207% (active), 122% and 123% (active), respectively. In addition, the activation was 15.9% (active) in experiment [20] and 0.9% in experiment [21].

With `CC(C)OCCCNc1ncnc2c1[nH]c1ccc(F)cc12`, the inhibition in [1] is 78.6% (active); in experiment [2], 33.4% (active); in [3], 31.1% (active); in experiment [24], 17.2% (active); in experiment [25] it was 75.2% (active); in experiment [13], 96.7% (active). Further, the inhibition in experiment [26] was 81.3% (active); in experiment [27], -32.6%; in experiment [28], 63.3% (active).

Regarding `O=C1NC(Nc2nc3ccccc3s2)(C(F)(F)F)C(=O)N1C1CCCCC1` (configuration not stated), the inhibition is 51.1% (active) in experiment [1], 21.2% (active) in experiment [2] and -9.63% in experiment [3].

Take `Cc1nn(-c2ccc([N+](=O)[O-])cc2)c(N)c1-c1ccccc1`: the activation (% of control) was 207% (active) in experiment [17], 145% (active) in experiment [18] and 126% (active) in [19]. The activation was 16.4% (active) in experiment [20] and 0.83% in experiment [21].
